# Experimental data reported in PubChem BioAssay (NCI).
# About 79,000 compounds went through this panel and 15% of them were active in at least one assay; those are over-represented in the sample as a whole. A number with no mark means an inactive call. Calls of active or inactive are those of the source. Cut-off read from the data, not from the text of the source: active = growth inhibition above about 70%; inactive = the rest.
# Columns and labels:
# [1] = NCI Yeast Anticancer Drug Screen. Data for the rad50 strain (AID 155);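 note: 0% = growth of vehicle-only cultures of the same strain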; conditions: S. cerevisiae rad50 strain growth inhibition, active compounds read high
# In short: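 A DNA repair-deficient yeast mutant serves as the test organism; compound-induced growth inhibition is calculated against vehicle-treated cells.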
# [2] = NCI Yeast Anticancer Drug Screen. Data for the mec2-1 strain (AID 157); conditions: S. cerevisiae mec2-1 strain, active compounds read high
# In short: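 Readout is yeast growth inhibition, normalised to vehicle-treated controls, in the mec2-1 strain exposed to compound.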
# [3] = NCI Yeast Anticancer Drug Screen. Data for the sgs1 mgt1 strain (AID 161);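 note: 0% = growth of cultures given vehicle only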; conditions: S. cerevisiae sgs1 mgt1 strain, active compounds read high
# In short: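 This yeast growth screen uses a strain with defined DNA-repair lesions; compound-treated growth is compared with vehicle-treated growth.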
# [4] = NCI Yeast Anticancer Drug Screen. Data for the cln2 rad14 strain (AID 165);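 note: 0% = growth equal to vehicle treated cultures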; conditions: S. cerevisiae cln2 rad14 strain, active compounds read high
# In short: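 Relative to vehicle controls, growth inhibition of compound-treated cln2 rad14 yeast was recorded.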
# [5] = NCI Yeast Anticancer Drug Screen. Data for the bub3 strain (AID 167); conditions: S. cerevisiae bub3 mutant strain, active compounds read high
# In short: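 Inhibition values come from growth of compound-treated mutant yeast normalised to vehicle-treated controls.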
# [6] = NCI Yeast Anticancer Drug Screen. Data for the mlh1 rad18 strain (AID 175); conditions: S. cerevisiae mlh1 rad18 strain growth inhibition, active compounds read high
# In short: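 Test agents were incubated with a yeast strain of defined genotype (DNA damage repair defect). Inhibition of growth was derived by comparison with vehicle-exposed cultures.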
# [7] = at 5.0 µM (retest, dose inferred, filed as 0.5)
# [8] = at 50.0 µM (retest, dose inferred, filed as 5.0)
Compound,"growth inhibition [1, 7]","growth inhibition [1, 8]",growth inhibition ([1]; at 50.0 µM),"growth inhibition [2, 7]","growth inhibition [2, 8]",growth inhibition ([2]; at 50.0 µM),"growth inhibition [3, 7]","growth inhibition [3, 8]",growth inhibition ([3]; at 50.0 µM),"growth inhibition [4, 7]","growth inhibition [4, 8]",growth inhibition ([4]; at 50.0 µM),"growth inhibition [5, 7]","growth inhibition [5, 8]",growth inhibition ([5]; at 50.0 µM),"growth inhibition [6, 7]","growth inhibition [6, 8]",growth inhibition ([6]; at 50.0 µM)
CC(C)(C)c1ccc(O)c(CN(Cc2c(O)ccc3ccccc23)C2CCCCC2)c1,22%,99% (active),98% (active),17%,98% (active),98.2% (active),13%,99% (active),98% (active),-12%,97% (active),97.7% (active),-3%,99% (active),97.4% (active),10%,99% (active),98.1% (active)
CCc1cccc(CC)c1NC(=S)N/C=C(\C#N)C(=O)c1ccc2ccccc2c1,7%,14%,44.8%,-2%,6%,38.5%,0%,13%,61.4%,-23%,5%,6.85%,3%,7%,59.1%,-2%,5%,67.2%
COc1ccc2c(c1)nc1ccc(Cl)cc1[n+]2C,-6%,61%,82.2% (active),2%,64%,84.1% (active),-2%,55%,82.2% (active),-7%,52%,83.1% (active),7%,70% (active),92.2% (active),6%,66%,89% (active)
CCc1cccc(C)c1NC(=O)C1=C(C)NC(C)=C(C(=O)Nc2c(C)cccc2CC)C1c1ccc2c(c1)OCO2,32%,32%,91.2% (active),27%,27%,89.3% (active),33%,33%,89.6% (active),20%,20%,84.2% (active),26%,26%,90% (active),37%,37%,87.2% (active)
CCCCN1CCN(c2ccc([N+](=O)[O-])c3no[n+]([O-])c23)CC1,97% (active),99% (active),90.5% (active),94% (active),99% (active),93.2% (active),90% (active),99% (active),90.2% (active),43%,98% (active),88.2% (active),58%,98% (active),91.2% (active),96% (active),99% (active),90.5% (active)
CCC(=O)C(CC)(c1ccc(OC(C)=O)cc1)c1ccc(OC(C)=O)cc1,13%,82% (active),-20.3%,24%,73% (active),-1.2%,9%,75% (active),53.1%,9%,33%,14.7%,9%,59%,35.1%,21%,93% (active),-1.85%
CSc1cccc(N2C(=O)C=CC2=O)c1,42%,52%,91.5% (active),49%,48%,93.4% (active),100% (active),100% (active),94% (active),69%,100% (active),91.5% (active),100% (active),100% (active),92.7% (active),34%,45%,92.5% (active)
c1cc2c(cc1CCCCCCCCCCc1ccc3c(c1)CCC3)CCC2,-4%,-5%,2.75%,-13%,-8%,3.85%,9%,2%,3.3%,-4%,0%,79.8% (active),-6%,-2%,2.95%,-2%,-38%,10.6%
Cc1c2c(c(C)c3c4c(oc13)CCCC4)C=NCC2,-4%,49%,69.7%,3%,41%,92.8% (active),-7%,36%,25%,-46%,26%,29.2%,-8%,-78%,50.2%,-5%,45%,80.1% (active)
CCCCCCOC(=O)COc1ccccc1,4%,2%,23.6%,0%,-1%,-0.8%,-1%,3%,20.6%,5%,1%,40.8%,24%,45%,15.8%,-1%,0%,33.7%
F[Si](c1ccccc1)(c1ccccc1)c1ccccc1,-3%,75% (active),62%,3%,87% (active),25.3%,8%,79% (active),32.1%,0%,82% (active),41.6%,-5%,98% (active),45.6%,10%,94% (active),79.5% (active)
O=c1c(Cc2c[nH]c3ccccc23)coc2ccccc12,0%,95% (active),24.2%,8%,91% (active),7.85%,3%,84% (active),51.1%,10%,92% (active),-69.5%,9%,98% (active),14.1%,0%,95% (active),21.8%
CC(C(=O)c1ccc2cc(Br)c3ccccc3c2c1)N(C)C (configuration not stated),-6%,99% (active),99.4% (active),1%,99% (active),98.5% (active),-14%,100% (active),99.2% (active),-5%,99% (active),99.5% (active),25%,99% (active),99.4% (active),5%,99% (active),99.3% (active)
CCCCCCCCCc1cccc(N2C(N)=NC(N)=NC2(C)C)c1,99% (active),88% (active),99.3% (active),100% (active),28%,99.6% (active),99% (active),42%,99.6% (active),99% (active),19%,99% (active),98% (active),12%,99.4% (active),99% (active),29%,99.4% (active)
CCOc1ccc(/C=C2\NC(=S)N(/C=C3\C(=O)Oc4ccccc4C3=O)C2=O)cc1,77% (active),91% (active),-16.1%,6%,71% (active),-28.6%,-30%,58%,0.45%,-14%,70% (active),-39.2%,-31%,76% (active),-23.9%,11%,94% (active),-8.6%
CC(C)CCCOC(=O)c1cc([N+](=O)[O-])cc([N+](=O)[O-])c1,12%,30%,67.8%,2%,27%,53.1%,5%,51%,96% (active),3%,25%,54.2%,0%,24%,72.6% (active),3%,70% (active),93.8% (active)
CCCCCCCCCCCCCCCCN[Si](NCCCCCCCCCCCCCCCC)(NCCCCCCCCCCCCCCCC)NCCCCCCCCCCCCCCCC,97% (active),96% (active),85.5% (active),99% (active),96% (active),83.4% (active),99% (active),96% (active),88.2% (active),98% (active),95% (active),85.5% (active),99% (active),97% (active),86% (active),97% (active),95% (active),83.9% (active)
COc1cc(C(=O)OCC(C)C)ccc1O,3%,33%,15.1%,3%,4%,6.2%,2%,8%,2.8%,2%,14%,-16.1%,96% (active),98% (active),45.3%,-5%,13%,3.3%
COc1ccc(-c2cc3ccccc3c(=O)n2Cc2ccccc2)cc1,8%,66%,78.3% (active),11%,74% (active),88.4% (active),13%,73% (active),83.7% (active),6%,57%,74% (active),8%,63%,89.3% (active),11%,66%,79.3% (active)
